Read-out in assay [1]: organic anion transporter (SLCO1B1), SLCO1B1 (gene 10599)
Put plainly: CLD_SLCO1B1_6hr: CellzDirect (CLD) Gene Expression Assay for organic anion transporter (SLCO1B1) at 6 hours (AID 2283668).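 Note: active means mRNA induction above DMSO baseline.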 The method in brief: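 SLCO1B1 mRNA induction measured 6 h after dosing by quantitative nuclease protection with chemiluminescent read-out, in human primary hepatocyte cultures given chemicals at several concentrations (vehicle 0.2% DMSO). Increase over DMSO baseline fitted; morphology-based cytotoxicity annotated yes/no.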

Read-out in assay [2]: glucuronosyltransferase (UGT1A1), UGT1A1 (gene 54658)
Put plainly: CLD_UGT1A1_6hr: CellzDirect (CLD) Gene Expression Assay for glucuronosyltransferase (UGT1A1) at 6 hours (AID 2283672). The method, boiled down:
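UGT1A1 mRNA induction, read by quantitative nuclease protection assay, 6 h after dosing primary human hepatocytes (two donors, 0.2% DMSO vehicle). Gain of signal fitted relative to vehicle.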

Read-out in assay [3]: xenobiotic metabolism (CYP1A1), CYP1A1 (gene 1543)
Put plainly: CLD_CYP1A1_24hr: CellzDirect (CLD) Gene Expression Assay for xenobiotic metabolism (CYP1A1) at 24 hours (AID 2283673).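 Note: CYP1A1 mRNA level by quantitative nuclease protection with chemiluminescence.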 The method in brief:
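Transcript levels were read at 24 h by qNPA chemiluminescence in human liver primary cells. Cells got daily fresh dosing at multiple concentrations (vehicle 0.2% DMSO). Induction fitted upward against DMSO; phase-contrast cytotoxicity annotated.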

Read-out in assay [4]: ABC Transporter (ABCB11), ABCB11 (gene 8647)
Put plainly: CLD_ABCB11_24hr: CellzDirect (CLD) Gene Expression Assay for ABC Transporter (ABCB11) at 24 hours (AID 2283674; active = hit-call score of the fitted dose curve at least 0.9, where 1 is the maximum; inactive = score below 0.9). The method, boiled down: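 ABCB11 transcript was quantified by qNPA chemiluminescence in cultured human liver hepatocytes 24 hours after dosing. Fresh dosing solutions were applied on consecutive days, against a 0.2% DMSO vehicle. Cytotoxicity was noted by phase-contrast morphology.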

Assay [5] is described as follows: CLD_ACTIN_6hr: CellzDirect (CLD) Gene Expression Assay for Baseline Control (Actin) at 6 hours (AID 2283676).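 Note: active means increased actin mRNA relative to DMSO vehicle.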 The method, boiled down:
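Baseline actin transcript level measured by qNPA (S1 nuclease protection, chemiluminescence) in human hepatocyte cultures 6 h after chemical exposure; 0.2% DMSO vehicle as reference, cytotoxicity noted from morphology.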

Read-out in assay [6]: Cytochrome P450 2C19 (Homo sapiens) (UniProt P33261)
Put plainly: CLD_CYP2C19_6hr: CellzDirect (CLD) Gene Expression Assay for xenobiotic metabolism (CYP2C19) at 6 hours (AID 2283678). The method, boiled down: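 CYP2C19 transcript induction was quantified by quantitative nuclease protection assay with chemiluminescent read-out, 6 h after dosing. Cells were primary human hepatocytes from two donor preparations, given fresh dosing solutions daily in 0.2% DMSO vehicle. Activity was relative to DMSO.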

Read-out in assay [7]: xenobiotic metabolism (CYP1A2), CYP1A2 (gene 1544)
The assay is described as follows: CLD_CYP1A2_24hr: CellzDirect (CLD) Gene Expression Assay for xenobiotic metabolism (CYP1A2) at 24 hours (AID 2283683). The method, boiled down: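 CYP1A2 mRNA induction measured by quantitative nuclease protection (chemiluminescent) in human primary hepatocytes 24 h after multi-concentration chemical dosing with daily fresh solutions. DMSO (0.2%) baseline; positive-direction fitting; morphology-based cytotoxicity noted.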

Read-out in assay [8]: ABC Transporter (ABCB1), ABCB1 (gene 5243)
The assay is described as follows: CLD_ABCB1_24hr: CellzDirect (CLD) Gene Expression Assay for ABC Transporter (ABCB1) at 24 hours (AID 2283684). The method in brief: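 ABCB1 mRNA induction versus 0.2% DMSO vehicle was read by qNPA chemiluminescence at 24 h. Cultured human hepatocytes from two donor preparations received daily fresh dosing, and phase-contrast cytotoxicity calls were annotated alongside the data.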

Read-out in assay [9]: Cytochrome P450 2B6 (Homo sapiens) (UniProt P20813)
The assay is described as follows: CLD_CYP2B6_24hr: CellzDirect (CLD) Gene Expression Assay for xenobiotic metabolism (CYP2B6) at 24 hours (AID 2283686). The method, boiled down: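 qNPA chemiluminescent measurement of mRNA at 24 hours in human primary hepatocyte cultures from two donor preparations, with daily fresh dosing and 0.2% DMSO vehicle as baseline. Morphology-based cytotoxicity flagged yes/no.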

Read-out in assay [10]: Cytochrome P450 2C19 (Homo sapiens) (UniProt P33261)
Put plainly: CLD_CYP2C19_24hr: CellzDirect (CLD) Gene Expression Assay for xenobiotic metabolism (CYP2C19) at 24 hours (AID 2283687).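 Note: activity means mRNA induction above DMSO vehicle baseline.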 The method in brief:
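CYP2C19 mRNA was quantified by qNPA chemiluminescence after 24 h of daily dosing of cultured human primary hepatocytes from two donors; vehicle was 0.2% DMSO, and increases over DMSO baseline were fitted.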

Read-out in assay [11]: ABC Transporter (ABCB1), ABCB1 (gene 5243)
Put plainly: CLD_ABCB1_48hr: CellzDirect (CLD) Gene Expression Assay for ABC Transporter (ABCB1) at 48 hours (AID 2283695). The method, boiled down:
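ABCB1 mRNA was measured by quantitative nuclease protection assay (chemiluminescence) 48 h after dosing. Human hepatocyte cultures from two separate donors received fresh dosing solutions daily for two days, with 0.2% DMSO as vehicle. Positive-direction fit against DMSO.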

Assay [12] in a line: Tanguay_ZF_120hpf_TR_legacy: (Legacy) Oregon State University Tanguay Lab 120 Hour Post-fertilization zebrafish Assay for Touch Response (AID 2283667). The method, boiled down:
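Readout is presence or absence of touch response in 120 hpf zebrafish larvae, assessed by brightfield observation after continuous static exposure at 28C. Final vehicle was 0.64% (vol/vol) DMSO.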

Read-out in assay [13]: ABC Transporter (ABCB11), ABCB11 (gene 8647)
The assay is described as follows: CLD_ABCB11_6hr: CellzDirect (CLD) Gene Expression Assay for ABC Transporter (ABCB11) at 6 hours (AID 2283675).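 Note: hits raise ABCB11 mRNA level so AC50 marks induction.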 The method in brief: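 Read-out was ABCB11 mRNA gain of signal by quantitative nuclease protection assay, relative to 0.2% DMSO vehicle, 6 h post-dose. Cells were primary human hepatocytes from two donors, treated across multiple concentrations; phase-contrast cytotoxicity noted yes/no.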

Read-out in assay [14]: Broad substrate specificity ATP-binding cassette transporter ABCG2 (Homo sapiens) (UniProt Q9UNQ0)
Put plainly: CLD_ABCG2_24hr: CellzDirect (CLD) Gene Expression Assay for ABC Transporter (ABCG2) at 24 hours (AID 2283685). The method in brief: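 ABCG2 mRNA induction, read as gain of chemiluminescent signal over 0.2% DMSO, was measured by quantitative nuclease protection at 24 h. Cultured human liver hepatocytes were given fresh dosing solutions of test chemicals at several concentrations each day.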

Read-out in assay [15]: organic anion transporter (SLCO1B1), SLCO1B1 (gene 10599)
Put plainly: CLD_SLCO1B1_24hr: CellzDirect (CLD) Gene Expression Assay for organic anion transporter (SLCO1B1) at 24 hours (AID 2283690). The method, boiled down: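 SLCO1B1 mRNA induction read at 24 h by quantitative nuclease protection assay (chemiluminescence), analyzed against DMSO baseline. Human hepatocyte cultures from separate donors received fresh dosing solutions daily; vehicle 0.2% DMSO; cytotoxicity flagged by phase-contrast morphology.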

Read-out in assay [16]: sulfotransferase (SULT2A), SULT2A1 (gene 6822)
Put plainly: CLD_SULT2A_24hr: CellzDirect (CLD) Gene Expression Assay for sulfotransferase (SULT2A) at 24 hours (AID 2283694). The method in brief:
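mRNA is measured by qNPA: probe hybridisation, S1 nuclease digestion, chemiluminescence, in lysates from human primary hepatocytes harvested 24 h after daily dosing. Vehicle was 0.2% DMSO. Phase-contrast microscopy flagged cytotoxicity (yes/no).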

Assay [17] can be described thus: CCTE_Padilla_ZF_144hpf_TERATOSCORE: (Legacy) CCTE's 144 Hour Post-fertilization zebrafish Assay Teratoscore, Padilla Lab (AID 2283679; active = hit-call score of the fitted dose curve at least 0.9, where 1 is the maximum; inactive = score below 0.9;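 note: zebrafish embryos with chorions exposed by immersion from 6-8 hpf to 5 dpf with daily renewal; teratogenicity score from eye scoring of death hatching and malformations at 144 hpf; higher score means more developmental defects relative to DMSO baseline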). The method, boiled down: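 Larvae scored by eye at 144 hpf for death, hatching and malformations after a day in clean Hanks'. Before that, daily-renewed exposure at 80 uM (0.4% DMSO, 26C) from roughly 6-8 hpf through 5 dpf, 4 embryos per chemical.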

Read-out in assay [18]: alkyl and aryl transferase (GSTA2), GSTA2 (gene 2939)
The assay is described as follows: CLD_GSTA2_6hr: CellzDirect (CLD) Gene Expression Assay for alkyl and aryl transferase (GSTA2) at 6 hours (AID 2283666). The method, boiled down: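 GSTA2 transcript induction at 6 h, quantified by nuclease protection (qNPA) with chemiluminescent detection, in human liver primary hepatocytes exposed to several compound concentrations with 0.2% DMSO as baseline; phase-contrast morphology annotated apparent cytotoxicity.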

Read-out in assay [19]: Cytochrome P450 (CYP24A1_1), CYP24A1 (gene 1591)
Put plainly: LTEA_HepaRG_CYP24A1_1: Life Technologies and Expression Analysis (LTEA) Assay for Cytochrome P450 (CYP24A1_1) using HepaRG (AID 2283671; active = hit-call score of the fitted dose curve at least 0.9, where 1 is the maximum; inactive = score below 0.9). The conditions noted are these: mRNA level, 48 h; actives raise or lower the signal. The method, boiled down:
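Cultures of human HepaRG were treated in duplicate for 48 h (0.5% DMSO vehicle, highest dose 100 uM). CYP24A1 mRNA by qRT-PCR, normalized to ACTB, GAPDH, POLR2A.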

Read-out in assay [20]: Cytochrome P450 3A4 (Homo sapiens) (UniProt P08684)
The assay is described as follows: CLD_CYP3A4_6hr: CellzDirect (CLD) Gene Expression Assay for xenobiotic metabolism (CYP3A4) at 6 hours (AID 2283680). The method, boiled down: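 CYP3A4 mRNA induction, 6 h after dosing of cultured primary human hepatocytes from two donors, read by quantitative nuclease protection (qNPA, chemiluminescence). Vehicle 0.2% DMSO as baseline; morphology-based cytotoxicity annotated yes/no.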

Results filed as inconclusive are left out. The source made the active and inactive calls. Rule for the calls, unless noted: active = hit-call score of the fitted dose curve at least 0.9, where 1 is the maximum; inconclusive = response in the unintended direction; inactive = score below 0.9.

Sequence of Cytochrome P450 2C19 (Homo sapiens) (P33261 whole entry, looked up): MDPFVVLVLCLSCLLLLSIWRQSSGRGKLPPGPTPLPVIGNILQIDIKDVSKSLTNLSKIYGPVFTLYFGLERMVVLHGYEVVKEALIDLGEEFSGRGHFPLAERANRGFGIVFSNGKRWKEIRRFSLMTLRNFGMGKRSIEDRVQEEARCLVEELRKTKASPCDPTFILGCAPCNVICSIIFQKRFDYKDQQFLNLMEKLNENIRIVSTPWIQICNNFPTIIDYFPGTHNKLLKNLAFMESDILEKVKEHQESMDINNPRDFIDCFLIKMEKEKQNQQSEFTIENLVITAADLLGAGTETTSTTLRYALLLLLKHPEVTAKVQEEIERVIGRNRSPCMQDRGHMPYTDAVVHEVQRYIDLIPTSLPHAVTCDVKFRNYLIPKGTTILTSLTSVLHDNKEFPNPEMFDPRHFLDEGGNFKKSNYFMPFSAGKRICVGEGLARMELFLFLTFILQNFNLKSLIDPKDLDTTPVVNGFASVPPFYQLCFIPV
Sequence of Broad substrate specificity ATP-binding cassette transporter ABCG2 (Homo sapiens) (Q9UNQ0 whole entry, looked up): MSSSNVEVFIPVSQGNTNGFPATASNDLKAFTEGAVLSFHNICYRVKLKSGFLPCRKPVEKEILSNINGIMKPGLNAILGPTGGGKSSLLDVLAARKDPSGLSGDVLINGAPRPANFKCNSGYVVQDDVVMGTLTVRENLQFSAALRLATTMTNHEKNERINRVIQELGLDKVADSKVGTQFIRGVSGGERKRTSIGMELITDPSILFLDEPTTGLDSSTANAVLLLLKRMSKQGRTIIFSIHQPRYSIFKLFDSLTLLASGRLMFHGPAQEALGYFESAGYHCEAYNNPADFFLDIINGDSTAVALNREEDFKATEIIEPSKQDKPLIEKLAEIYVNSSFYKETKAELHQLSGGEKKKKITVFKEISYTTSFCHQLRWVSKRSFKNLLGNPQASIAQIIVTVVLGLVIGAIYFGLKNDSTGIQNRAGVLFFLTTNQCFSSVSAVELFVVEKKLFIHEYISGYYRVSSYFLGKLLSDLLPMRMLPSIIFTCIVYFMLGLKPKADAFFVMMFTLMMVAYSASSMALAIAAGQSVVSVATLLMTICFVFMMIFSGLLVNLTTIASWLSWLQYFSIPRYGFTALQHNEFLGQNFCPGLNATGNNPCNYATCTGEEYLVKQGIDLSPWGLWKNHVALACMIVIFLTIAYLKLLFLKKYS
Sequence of Cytochrome P450 3A4 (Homo sapiens) (P08684 whole entry, looked up): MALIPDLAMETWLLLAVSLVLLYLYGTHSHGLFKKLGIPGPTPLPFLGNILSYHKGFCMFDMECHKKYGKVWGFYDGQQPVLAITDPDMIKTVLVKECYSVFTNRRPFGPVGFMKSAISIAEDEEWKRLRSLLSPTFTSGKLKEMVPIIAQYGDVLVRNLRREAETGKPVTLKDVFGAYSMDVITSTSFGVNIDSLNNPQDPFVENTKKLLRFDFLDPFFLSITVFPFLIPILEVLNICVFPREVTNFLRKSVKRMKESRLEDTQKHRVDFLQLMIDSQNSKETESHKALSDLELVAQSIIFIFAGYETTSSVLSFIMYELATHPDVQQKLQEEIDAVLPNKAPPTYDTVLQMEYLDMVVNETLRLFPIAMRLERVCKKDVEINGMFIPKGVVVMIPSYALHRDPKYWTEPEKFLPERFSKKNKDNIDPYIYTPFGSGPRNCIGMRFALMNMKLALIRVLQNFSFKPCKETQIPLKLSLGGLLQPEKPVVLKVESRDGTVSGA

`COC(=O)c1ccc(CNS(C)(=O)=O)cc1S(=O)(=O)NC(=O)Nc1nc(OC)cc(OC)n1`: the call in assay [1], in assay [2], in assay [3], in [4], in assay [5] and in assay [6] was inactive. The outcome in assay [7], in [8], in assay [9], in [10] and in assay [11] was inactive.

As a reminder, the AC50 is the concentration giving half of the maximal activity seen. As for `C#CCOC(=O)[C@@H](C)Oc1ccc(Oc2ncc(Cl)cc2F)cc1`, the compound was called inactive in assay [12], in assay [1], in assay [2], in assay [4], in assay [13] and in [5]. Further, the call in assay [6], in assay [7], in assay [8], in assay [14], in assay [10] and in assay [15] was inactive. Moreover, the call in assay [16] and in assay [11] was inactive. Further, the AC50 in assay [9] is 0.000411 µM (active).

`N[C@@H](Cc1cc(I)c(Oc2ccc(O)c(I)c2)c(I)c1)C(=O)O`: the half-maximal activity concentration (AC50) was 7.63 µM (active) in assay [12] and 0.331 µM (active) in [17].

Consider `CC(C)CCCCCCc1ccc(O)cc1`, for which the result in assay [12] was inactive.

In the case of `O=C(Nc1ccc([N+](=O)[O-])cc1Cl)c1cc(Cl)ccc1O`, the compound was classed as inactive in [18], in [1], in assay [13], in [5], in [8] and in [14]. Further, the compound was classed as inactive in [9], in assay [15], in assay [16] and in assay [11]. Moreover, the AC50 was 7.01 µM (active) in assay [3], 1.65 µM (active) in assay [17] and 3.97 µM (active) in assay [7].

With `CCCCOCCOCCOCc1cc2c(cc1CCC)OCO2`, the call in assay [12], in [19], in [2], in [8] and in assay [16] was inactive. Besides, the AC50 in assay [3] was 2.56 µM (active); in assay [17], 15.3 µM (active); in assay [7], 0.858 µM (active); in [9] it was 1.9 µM (active).

In the case of `CCCCCCC(C)OC(=O)COc1nc(F)c(Cl)c(N)c1Cl` (configuration not stated), the result in [12], in assay [19], in [2], in assay [3], in assay [5] and in assay [6] was inactive. For the same compound, the outcome in assay [20], in [7], in assay [14], in assay [9], in assay [15] and in [16] was inactive. The compound was classed as inactive in [11].

As for `CCCCOC(=O)[C@@H](C)Oc1ccc(Oc2ccc(C(F)(F)F)cn2)cc1`, the compound was classed as inactive in assay [2], in assay [13], in [5], in assay [6], in assay [20] and in [8]. Moreover, the call in [14], in assay [9], in assay [15] and in [16] was inactive. Besides, the AC50 in assay [3] is 20 µM (active); in [17] it was 5.45 µM (active); in assay [7] it was 20 µM (active).

Values taken from PubChem BioAssay (EPA / NIEHS).
